# Source: PubChem BioAssay
# VDR inhibitor: inhibitors of human vitamin D receptor; Potency, µM, without a hit: max response, negative = inhibition, actives largely listed as inhibitors; P11473; 400,000 tested, 0.93% active; AID 504847; VDR-SRC2-3 peptide fluorescence polarization, 2 h; further: potency means the concentration at half of the fitted maximal effect; on the % scale 0 is the no-effect control and ±100 the full control effect
# Target sequence (P11473 whole entry, looked up): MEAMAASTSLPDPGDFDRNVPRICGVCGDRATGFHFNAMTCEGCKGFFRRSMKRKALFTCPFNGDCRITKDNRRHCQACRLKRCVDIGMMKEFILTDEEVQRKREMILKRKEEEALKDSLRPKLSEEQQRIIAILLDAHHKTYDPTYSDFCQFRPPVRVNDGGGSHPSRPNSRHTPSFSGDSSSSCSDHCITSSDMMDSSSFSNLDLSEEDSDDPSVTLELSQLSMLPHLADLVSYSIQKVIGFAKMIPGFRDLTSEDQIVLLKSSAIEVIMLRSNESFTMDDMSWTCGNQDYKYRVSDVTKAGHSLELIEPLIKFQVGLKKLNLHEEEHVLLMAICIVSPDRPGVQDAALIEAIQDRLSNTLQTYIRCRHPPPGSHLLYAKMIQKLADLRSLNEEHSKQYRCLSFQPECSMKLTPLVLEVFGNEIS
#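 Fluorescence polarization assay measuring small-molecule disruption of VDR binding to the coregulator peptide SRC2-3. Compounds were pin-transferred (23 nl) into the reagent mix and incubated 2 h at room temperature before reading.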
# JMJD2E inh: blocks human JMJD2E demethylase activity. B2RXH2. JMJD2E catalytic domain, FDH-coupled NADH fluorescence (FDH is formaldehyde dehydrogenase). Potency, µM (highest dose often 57.1 µM), inactives show top-dose activity change, negative = inhibition, hits mostly inhibitors. 230,000 tested, 1.6% active. AID 2147; active means well fitted inhibition curve with a large enough effect, not every such curve was filed as active; inconclusive means small, poorly fitted or top-dose-only effect, or another doubt; inactive means no such curve, though single readings can be large or run the other way;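 further: potency means the concentration at half of the fitted maximal effect; 0% = wells with enzyme and -100% = buffer wells without enzyme; nearly all actives have a fitted effect of over 50% in size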
# HttQ103 aggreg: mutant huntingtin aggregation inhibition. PC12 HttQ103-GFP aggregates, Acumen cytometry, 40 h. Potency, µM (doses to about 46.1 µM), for the others: top-dose activity change, negative = inhibition, actives largely listed as inhibitors. 220,000 tested, 1.1% active. AID 1688; further: potency means the concentration at half of the fitted maximal effect; on the % scale 0 is the no-effect control and ±100 the full control effect; nearly all actives have a fitted effect of over 60% in size
#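 PC12 cells stably carrying ecdysone-inducible HTT exon 1 Q103–GFP were induced with tebufenozide (100 nM final) and treated with library compounds in titration. GFP aggregates in lysates were counted by laser scanning cytometry.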
# GoLoco inh red: blocks human Gai1 binding to RGS12 GoLoco peptide, red readout; Gai1:RGS12 GoLoco peptide FP, rhodamine, 10 min; Potency, µM (doses to about 61.6 µM), for the others: top-dose activity, negative = inhibition, hits mostly inhibitors; 230,000 tested, 0.44% active; AID 880; active means well fitted inhibition curve with a large enough effect, not every such curve was filed as active; inactive means no such curve, though single readings can be large or run the other way; further: potency means the concentration at half of the fitted maximal effect; on the % scale 0 is the no-effect control and ±100 the full control effect; nearly all actives have a fitted effect of over 30% in size
# HTT cytoprotect: protects HTT-Q103 PC12 cells, measured by ATP; PC12 HTT-Q103 induced, cytoprotection, ATP luminescence, 40 h; Potency, µM (series often up to 56.4 µM), without a hit: cytoprotection (ATP increase), usual class: activators; 230,000 tested, 0.14% active; AID 1471; further: potency means the concentration at half of the fitted maximal effect; % of control where 0% means no effect; nearly all actives have a fitted effect of over 45% in size
#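 ATP quantification (ATPlite) reports survival of PC12 cells in which tebufenozide, 100 nM final, switches on Htt exon 1 with 103 glutamines linked to GFP; compounds are titrated.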
# Coupling enz: coupling enzyme interference in Giardia aldolase counter-screen. coupling enzyme system counterscreen, AmpLite Red fluorescence. AID 2472. activity change, negative = inhibition, % at 58.2 µM, hits read low. 290,000 tested, 0.67% active; in the data active means activity change below about -30%; further: on the % scale 0 is the no-effect control and ±100 the full control effect
#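 Final compound at 57.5 uM, incubated 10 min at RT with coupling enzyme reagent (glyceraldehyde-3-phosphate), then 20 min with substrate and AmpLite Red detection. Fluorescence read at 525/598 nm; tests interference with the coupling assay, not aldolase inhibition.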
# Starred values were filed as active, the others as inactive; ? = inconclusive; . = no result given; ! = a repeat was not active; [ ] = remark or other dose. A selection: hits, their analogues and other compounds. The true share with any hit is near 2.3%. Unless noted, the call rests on the fitted dose curve; in most records, active means well fitted curve in the direction sought with a large enough effect; inconclusive means small, poorly fitted or top-dose-only effect, or another doubt; inactive means no such curve, though single readings can be large; an effect the other way counts as inactive or inconclusive.
SMILES,VDR inhibitor,JMJD2E inh,HttQ103 aggreg,GoLoco inh red,HTT cytoprotect,Coupling enz
COc1ccc(Br)cc1/C=C/C(=O)Nc1ccc2ccccc2c1,-3.8%,?,-3.8%,15.8%,-1.5%[10 µM],-3.5
Cn1cnc([N+](=O)[O-])c1S(=O)(=O)Oc1ccc(Cl)cc1,25.1µM*,.,.,.,.,.
O=C1[C@@H](Oc2ccccc2)[C@@H](c2cnc3ccccc3c2)N1c1ccccc1,-0.1%,.,.,.,.,.
C=C(CN(C)C)C(=O)c1ccc(C)cc1C,17.8µM*,.,.,.,.,.
CCCC[C@H]1C[C@@H]1[C@@H]1N(C(C)=O)[C@H](c2cccc(OC)c2)CC12CC2,.,4.0%,.,-7.3%,0.1%,-1.1
FC(F)(F)c1cccc(NCc2cn3cccnc3n2)c1,-16.6%,-11.6%,-11.7%,18.3%,-11.4%,-51.6*
O=C(Nc1ccc(F)cc1)C(=O)C1C(=O)Nc2ccccc21 (stereo unspecified),8.1%,-5.8%,0.9%[9.22 µM],5.3%,4.2%[10 µM],-6.6
COC(=O)COc1ccc(S(=O)(=O)NCCC2=CCCCC2)cc1Cl,-0.4%,-11.0%,-9.9%,1.7%,-7.1%,1.8
C=CCn1c(=S)[nH]c2scc(-c3ccc(C)o3)c2c1=O,-7.8%,7.9%,22.4µM*,-9.8%,-5.1%[10 µM],4.6
CC(=O)Nc1c(Cl)cc(Cl)c2c1Cc1cc(Cl)ccc1-2,-0.1%,.,.,.,.,.
Cc1sc2nc(C3CC3)nc(SCC(=O)N3CCc4ccccc4C3)c2c1C,?,?,7.08µM*,-3.3%,-8.0%[10 µM],1.8
COc1ccc(/C=C/C(=O)c2cc(O)ccc2O)cc1,7.94µM*,?,.,-3.4%,5.01µM*,0.2
O=[N+]([O-])c1ccc(C=Nc2ccc(Cl)c([N+](=O)[O-])c2)s1,.,14.1µM*,41.7%[9.22 µM],-3.4%,-35.3%[1.9 µM],-34.3*
CCc1nnc(NC(=O)c2ccc(S(C)(=O)=O)cc2)s1,20µM*,-1.8%,-18.4%[9.22 µM],12.8%,0.0%[10 µM],-2.0
CCOCC(O)CNc1ccccc1 (stereo unspecified),10.0%,-0.2%,-5.2%,6.4%,19.2%[10 µM],-0.5
CC1CN(S(=O)(=O)c2cccc(C(=O)NCc3ccco3)c2)CC(C)O1 (stereo unspecified),-7.5%,.,.,.,.,.
Cc1cc(C(=O)OCC(=O)Nc2ccc(F)c(F)c2F)c(C)o1,79.4µM*,1.2%,8.7%,-3.2%,24.7%,1.9
COc1ccccc1-c1cc(C(=O)Nc2sc3c(c2C#N)CCC(C)C3)c2ccccc2n1 (stereo unspecified),-7.4%,5.0%,-11.1%,28.9%,-30.9%,-1.8
Cc1cc(C)c2ccc(=O)n(CC(=O)N/N=C/c3ccccc3Cl)c2n1,9.3%,?,0.4%[9.22 µM],9.5%,-19.1%[10 µM],3.4
S=P(N1CC1)(N1CC1)N1CC1,89.1µM*!,-4.1%,3.5%,8.2%,-66.2%,1.4
Cc1[nH][nH]c(=O)c1C(c1c(C)[nH][nH]c1=O)c1cn(Cc2cccc3ccccc23)c2ccccc12,-21.5%,28.0%,-10.9%,11.3%,-52.5%,-50.9*
O=C(COc1ccc(F)cc1)Nc1ccc(C(=O)OCc2cc(=O)n3nc(C4CC4)sc3n2)cc1,8.3%,.,.,.,.,.
CCOC(=O)C1CCN(C(c2cccnc2)c2c(NC(=O)c3ccco3)sc(C)c2C)CC1 (stereo unspecified),-23.1%,?,7.94µM*,-15.7%,28.0%,-5.6
COc1ccc(-c2cn3cc(Cl)ccc3n2)cc1OC,-2.8%,?,-7.0%,-5.5%,-30.4%[10 µM],-32.1*
